The text below walks through data of PubChem BioAssay AID651636 (Sanford-Burnham Center for Chemical Genomics, 2012).

Hit rate of the full screen: of about 360,000 compounds, about 3,000 (0.83%) were called active. The sample holds actives, similar compounds and a random draw of the others, so the mix is not that of the screen. Cut-off read from the data, not from the text of the source: active = inhibition above about 38%; inactive = the rest.

Usually inhibition stands for the drop in the measured response relative to a control, in per cent.

Sequence of G-protein coupled receptor 183 (Homo sapiens) (P32249 whole entry, looked up, the tested form may be a part): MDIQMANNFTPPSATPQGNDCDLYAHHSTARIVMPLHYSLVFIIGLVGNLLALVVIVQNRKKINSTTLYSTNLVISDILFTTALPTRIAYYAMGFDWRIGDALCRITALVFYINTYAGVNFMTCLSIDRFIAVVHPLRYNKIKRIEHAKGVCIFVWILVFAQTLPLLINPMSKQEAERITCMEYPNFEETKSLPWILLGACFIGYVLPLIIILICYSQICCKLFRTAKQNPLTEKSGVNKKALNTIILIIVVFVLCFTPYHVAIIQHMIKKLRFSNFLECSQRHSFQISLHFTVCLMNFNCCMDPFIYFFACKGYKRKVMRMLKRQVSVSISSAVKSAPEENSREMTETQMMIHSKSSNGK

The experiment concerns the target G-protein coupled receptor 183 (Homo sapiens) (UniProt P32249). In words: blockers of oxysterol-driven EBI2 arrestin signaling – cell-based, luminescence, 7a,25-OHC stimulation, uHTS, primary screen (AID 651636).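 Note: enzyme fragment complementation signal reports receptor beta-arrestin coupling in cells; 0% = agonist plus DMSO wells and 100% = wells without agonist.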 As to conditions: EBI2 beta-arrestin recruitment, 7a,25-OHC stimulated, at 5 µM, stronger effect = higher value. On the technique in general: Arrestin recruitment assays detect the binding of arrestin to an activated receptor.
For `Cc1ccc(NS(=O)(=O)c2ccc3c(c2)NC(=O)CO3)cc1`, the inhibition is -3% (inactive).

As for `Cc1ccc(OCC(O)CN2CCN(CC(O)COc3ccc(C)cc3Cl)CC2)c(Cl)c1` (stereo not drawn), the inhibition was 4.54% (inactive).

As to `O=C1C(=O)N(c2ccccc2)c2ccccc21`, the inhibition was 4.82% (inactive).

Take `CCc1nc2ccc(C(=O)N3CCN(c4cccc(Cl)c4)CC3)cc2nc1CC`: the inhibition was -4.92% (inactive).

Regarding `O=C(NNC1=C(C(=O)C(F)(F)F)CCC1)c1ccncc1`, the inhibition is 8.49% (inactive).

As to `Cc1cccc(Oc2c([N+](=O)[O-])c(=O)n(C)c3ccccc23)c1`, the inhibition was -38.4% (inactive).

Turning to `N#CC(=C1SC=CS1)c1nc(-c2ccccc2)cs1`, the inhibition was -66.2% (inactive).

Turning to `COC(=O)c1ccc(NC(=O)c2cc3c(CO)cnc(C)c3oc2=Nc2cccc(C(N)=O)c2)cc1`, the inhibition is 12.4% (inactive).

For `CC(=O)c1ccc(S(=O)(=O)N2CCN(C(=O)/C=C/c3ccc4ccccc4n3)CC2)cc1`, the inhibition is 62.3% (active).

As for `CCOC(=O)C1CCN(C(=O)COc2cccc3ccccc23)CC1`, the inhibition is 6.68% (inactive).

With `COc1ccc(N(CCC(=O)NCCc2ccccc2)S(=O)(=O)c2ccc(C)cc2C)cc1`, the inhibition is 9.4% (inactive).

Turning to `CC(C)(C)C1CCC(=NNC(=O)c2ccc(Br)o2)CC1` (stereo not drawn), the inhibition is -9.46% (inactive).

As for `CCCS(=O)(=O)NC(=O)C1(C)CCCN(C(=O)c2cc(C)on2)C1` (stereo not drawn), the inhibition is -3.5% (inactive).

As for `COC(=O)[C@H](Cc1ccccc1)NC(=O)[C@@H]1C[C@H]1[C@@H](NC(=O)OCc1ccccc1)c1ccccc1`, the inhibition is 16.3% (inactive).

On to `CC(=O)c1c(C)[nH]c(C(=O)OCC(=O)Nc2c(C)n(C)n(-c3ccccc3)c2=O)c1C`, for which the inhibition was 8.82% (inactive).

In the case of `COc1ccc2c(c1)C(=O)Nc1cc(Cl)ccc1N2`, the inhibition was 10.9% (inactive).

In the case of `Cc1cccc(N=C2SC(C)CN2C(=O)CN2C(=O)NC3(CCCC3)C2=O)c1` (stereo not drawn), the inhibition was 8.85% (inactive).

Take `O=C1NC(Cc2ccccc2)c2nc3ccc(Br)cc3c(=O)n2-c2cc3ccccc3cc21` (stereo not drawn): the inhibition is 37.7% (inactive).

For the compound `O=S(=O)(c1cccc(C(F)(F)F)c1)N1CCN(c2cnccn2)CC1`, the inhibition is -1.02% (inactive).

For `Cc1cccc(C)c1NC(=O)CN1CCN(c2ccc(F)cc2)CC1`, the inhibition was 0.0279% (inactive).

On to `NC(=O)C1(N2CCCCC2)CCN(C2CC(=O)N(Cc3ccc(N4CCCC4=O)cc3)C2=O)CC1` (stereo not drawn), for which the inhibition is -18.3% (inactive).

Take `Cc1cc(S(=O)(=O)N2CCOCC2)ccc1OCC(=O)N1CCOCC1`: the inhibition is -8.03% (inactive).

On to `CS(=O)(=O)N1CCc2nc(-c3ccccc3)sc2C1`, for which the inhibition was 1.2% (inactive).

Regarding `COC(=O)[C@@]12C[C@@H](CC(=O)NCCCCc3ccccc3)C(=O)N(Cc3ccccc3)C1=CCC(C)(C)C2`, the inhibition is 17.4% (inactive).

As for `Clc1ccc(-c2cc(C3CCNCC3)[nH]n2)c(Cl)c1`, the inhibition was 0.184% (inactive).

On to `O=C(NCCCc1ccccc1)C1CCC(=O)N(CCc2ccc(Cl)cc2)C1` (stereo not drawn), for which the inhibition is 63.7% (active).

On to `CC(=O)c1nn(-c2cccc(Br)c2)cc1C(=O)c1cccc2ccccc12`, for which the inhibition was 12% (inactive).

For `CSCCC(C(=O)NC1=NCCS1)N1C(=O)c2ccccc2C1=O` (stereo not drawn), the inhibition was 1.85% (inactive).

Consider `O=C(CNC(=O)c1ccccc1Br)NCCSc1ccc(Br)cc1`, for which the inhibition was 22% (inactive).

For the compound `CCOC(=O)C1CCN(C(=O)COc2cc(C)c(Br)c(C)c2)CC1`, the inhibition was 74.6% (active).

`CC(=O)N1CCN(CC(c2ccccc2)c2ccccc2)CC1`: the inhibition is -1.32% (inactive).

For the compound `CCOC(=O)C1=NN(c2ccc(Cl)cc2)/C(=C/C2=NCCc3cc(OC)c(OC)cc32)S1`, the inhibition was 6.84% (inactive).

`CC[C@]1(C(=O)OC)[C@H]2C(=O)N(Cc3ccccc3)C(=O)[C@H]2[C@H]2CN=C(SCc3ccc(Cl)cc3)N21`: the inhibition was 19.5% (inactive).

In the case of `COc1ccc(-c2nc3c(s2)CCc2onc(-c4ccc(OC)cc4)c2-3)cc1`, the inhibition is -3.33% (inactive).

On to `OC[C@@H]1CN(C2CCCC2)C[C@H](n2cnc3c(NC4CCC4)ncnc32)O1`, for which the inhibition is -9.08% (inactive).

For `O=C(c1cc(=O)c2ccccc2o1)N1CCN(c2ccccc2)CC1`, the inhibition was 48.1% (active).

As for `CS(=O)(=O)N(CC(=O)N1CCN(c2ccc(F)cc2)CC1)C1CCCCC1`, the inhibition is -6.78% (inactive).

As to `CCCn1nc(NC(=O)C(C)C)c2cc3cc(OC)ccc3nc21`, the inhibition is 16.4% (inactive).

Regarding `Cc1ccc2oc(=O)c3cnn(CC(=O)N(Cc4ccco4)C4CCCCC4)c3c2c1`, the inhibition was 86.2% (active).

For the compound `O=C(COc1nsnc1N1CCOCC1)Nc1ccccc1Cl`, the inhibition was -1.57% (inactive).

Turning to `O=C(NCCNc1ccc([N+](=O)[O-])cc1Cl)c1ccccc1F`, the inhibition is -4.29% (inactive).

Turning to `Cc1c(Br)c([N+](=O)[O-])nn1CC(=O)N1CCN(Cc2ccccc2)CC1`, the inhibition is -9.97% (inactive).

Take `CN(Cc1ccc(F)cc1)C(=O)COc1ccc2ccccc2c1`: the inhibition was 93.1% (active).

For `Cc1nnc(SC(C)C(=O)c2c[nH]c3ccccc23)n1C1CC1` (stereo not drawn), the inhibition was -6.27% (inactive).

For the compound `CCOC(=O)N1CCN(C(=O)C[C@@H]2C[C@@]3(C(=O)OC)CC(C)(C)CC=C3N(Cc3ccco3)C2=O)CC1`, the inhibition is 3.44% (inactive).

With `Cc1cc(F)ccc1NC(=S)NCCc1ccccc1`, the inhibition is 1.81% (inactive).

With `O=C(COc1ccc(Cl)cc1)N1CCN(S(=O)(=O)c2ccc(Cl)cc2)CC1`, the inhibition is 89.2% (active).

Turning to `COc1ccc(S(=O)(=O)N(C)C[C@H]2Oc3c(NC(=O)Nc4ccc5c(c4)OCO5)cccc3C(=O)N([C@H](C)CO)C[C@@H]2C)cc1`, the inhibition is 5.07% (inactive).

For `COc1ccc([C@H]2CC(=O)C=C(c3ccc(C)cc3)C2)cc1`, the inhibition is 81.1% (active).

With `COc1ccc(C(c2nnnn2C2CCCC2)N2CCN(C/C=C/c3ccccc3)CC2)cc1` (stereo not drawn), the inhibition was 54.1% (active).

`CCOc1ccc(CCN2C(=S)N([C@@H](CC(C)C)CN3CCC[C@@H]3CN3C(=S)NC[C@@H]3Cc3ccc(O)cc3)C[C@@H]2CC(C)C)cc1`: the inhibition was 17.1% (inactive).

With `O=C(CCNS(=O)(=O)c1ccccc1)NCCCc1ccccc1`, the inhibition is -0.453% (inactive).

Regarding `CSc1ncnc2c1ncn2CCCNCc1cccs1`, the inhibition was -4.51% (inactive).

As for `O=c1oc2ccccc2cc1-c1cn(-c2ccccc2)c(=S)[nH]1`, the inhibition is -9.67% (inactive).

Turning to `CCOC(=O)c1cccc(NC(=O)CN(c2ccc(C)cc2)S(=O)(=O)c2c(C)noc2C)c1`, the inhibition was 15.3% (inactive).

In the case of `Cc1coc2c(O)cc3c(c12)OC1(N2CCCCC2)C(=O)NCCCC31` (stereo not drawn), the inhibition is 9.31% (inactive).

Regarding `C/C(=N/NC(=O)c1ccc(Br)o1)c1ccc(C)o1`, the inhibition is -2.5% (inactive).

`CCc1nc2ccc(C(=O)Nc3cc(-c4ccccc4)ccc3OC)cn2c1N(CC)CC(=O)N(C)C`: the inhibition was 17% (inactive).

In the case of `CCN(CC(=O)NCc1cccs1)C(=O)c1ccccc1F`, the inhibition was 0.894% (inactive).

`O=C(NCc1ccc(F)cc1)C1CCN(C(=O)Nc2ccc(F)cc2)CC1`: the inhibition was 16% (inactive).

With `Cc1ccc(-n2nc(-c3ccco3)cc2C(=O)NCc2cccnc2)cc1`, the inhibition was 7.84% (inactive).

For `Cc1cc(C)cc(Oc2nc3c(C)cccn3c(=O)c2/C=C(\C#N)C(=O)NC2CCS(=O)(=O)C2)c1` (stereo not drawn), the inhibition was 50.3% (active).

Take `CO[C@@H]1CN(C)C(=O)c2cc(NC(=O)C3CC3)ccc2OC[C@H](C)N(C(=O)CN2CCOCC2)C[C@@H]1C`: the inhibition is -1.87% (inactive).

On to `O=C(CC(c1ccccc1)c1ccccc1)NCC(O)c1ccc([N+](=O)[O-])cc1` (stereo not drawn), for which the inhibition was 68.3% (active).

Regarding `O=C(C[C@H]1CC[C@@H](NC(=O)c2ccncc2)[C@@H](CO)O1)NCC1CC1`, the inhibition was -1.01% (inactive).

Consider `O=S(=O)(Nc1cccc(-n2cnnn2)c1)c1cnc(Cl)c(Cl)c1`, for which the inhibition is -8.42% (inactive).

For `CCC(=C/c1sc2ccc3ccccc3c2[n+]1C)/C=C1\Sc2ccc3ccccc3c2N1C`, the inhibition is 1.97% (inactive).

Turning to `COc1ccc(OCc2cc(C(=O)N3CCCC3)no2)c2ccccc12`, the inhibition is -12.2% (inactive).

For the compound `CC1CCc2sc3nc(N4CCN(CCO)CC4)n4ncnc4c3c2C1` (stereo not drawn), the inhibition was 61.6% (active).

As for `O=C(NCCc1ccccc1)Oc1ccc(Cl)cc1`, the inhibition was -9.27% (inactive).

In the case of `COc1ccc(N2CCN(C(c3cc4ccc(C)cc4[nH]c3=O)c3nnnn3C3CCCC3)CC2)cc1` (stereo not drawn), the inhibition was 2.46% (inactive).

On to `O=C(NNC(=O)c1ccc2ccccc2c1)c1ccc(Cl)cc1`, for which the inhibition is 60.9% (active).

As for `CCOC(=O)C1CCCN(C(=O)Cn2ncc3c(=O)oc4ccc(C)cc4c32)C1` (stereo not drawn), the inhibition was -3.84% (inactive).

As for `CCC(C(=O)OC)n1cnc2c(oc3ccccc32)c1=O` (stereo not drawn), the inhibition is 3.69% (inactive).

Consider `Cn1c(CC2Sc3ccccc3NC2=O)nnc1SCC(=O)c1ccc(Cl)cc1` (stereo not drawn), for which the inhibition is 3.76% (inactive).

Take `C/C=C/C=C/C(=O)OCC(=O)Nc1ccc(Cl)cc1`: the inhibition was 1.78% (inactive).

On to `COc1ccc(-c2cc(NC=O)c3ncc(-c4cc(OC)c(OC)c(OC)c4)n3c2)c(OC)c1`, for which the inhibition is 15.5% (inactive).

As to `COc1ccc(C(C#N)=C2C=CC(=NO)c3ccccc32)cc1`, the inhibition was 17.2% (inactive).

Take `COc1ccc(OCC(=O)N2CCN(C(=O)COc3ccccc3)CC2)cc1`: the inhibition is 50.8% (active).

For `CCNC(=S)N1CCC(c2nc3cc(C)c(C)cc3[nH]2)CC1`, the inhibition was -8.84% (inactive).

Consider `Cc1c(NC(=O)CN2C(=O)C(=O)N(Cc3ccccc3)C2=O)c(=O)n(-c2ccccc2)n1C`, for which the inhibition is 0.531% (inactive).

With `Cc1cc(OCC(=O)N2CCN(c3ncccn3)CC2)ccc1Cl`, the inhibition is 86.6% (active).

As to `CC1(C(=O)NCc2ccccc2)CSCC(=O)N1CCCn1ccnc1` (stereo not drawn), the inhibition is 4.35% (inactive).

With `Cc1cccc(NC(=O)c2nc(S(=O)(=O)Cc3ccccc3)ncc2Cl)c1`, the inhibition is 66% (active).

With `CCNC(=S)N1CCN(S(=O)(=O)c2ccc(Cl)s2)CC1`, the inhibition was -5.4% (inactive).

`O=C(CSc1ccccn1)N1CCN(S(=O)(=O)c2ccc(Cl)cc2)CC1`: the inhibition is 1.72% (inactive).

Take `Cc1cccn2c(=O)c(/C=C(\C#N)S(=O)(=O)c3ccc(Cl)cc3)c(N3CCC(C(N)=O)CC3)nc12`: the inhibition was -5.33% (inactive).

Turning to `CN(O)C(=S)c1ccccc1`, the inhibition is 43% (active).
